This note sets out measurements from PubChem BioAssay AID1851 (National Center for Advancing Translational Sciences (NCATS), 2009).

Where “and” joins values, the source holds several entries; their conditions need not be identical. Identical values can stand only once. In all, about 16,000 compounds went through this assay and about 5,800 (36%) were called active. Roughly 23% stayed inconclusive and do not appear here. Calls come from the whole dose curve; as a rule, active = well fitted curve in the direction sought with a large enough effect; inconclusive = small, poorly fitted or top-dose-only effect, or effect the other way; inactive = no such curve, though single readings can be large or run the other way. This is one part of the list.
% is set by controls: 0 for no effect and ±100 for the full control effect.

The target of this test is Cytochrome P450 2C19 (Homo sapiens) (UniProt P33261). Nature of the test: Cytochrome panel assay with activity outcomes. The following applies: recombinant CYP, pro-luciferin dealkylation, luminescence, p450-cyp2c19; series mostly up to 57.1 µM; activity, negative = inhibition: at the top concentration.
Sequence of Cytochrome P450 2C19 (Homo sapiens) (P33261 whole entry, looked up): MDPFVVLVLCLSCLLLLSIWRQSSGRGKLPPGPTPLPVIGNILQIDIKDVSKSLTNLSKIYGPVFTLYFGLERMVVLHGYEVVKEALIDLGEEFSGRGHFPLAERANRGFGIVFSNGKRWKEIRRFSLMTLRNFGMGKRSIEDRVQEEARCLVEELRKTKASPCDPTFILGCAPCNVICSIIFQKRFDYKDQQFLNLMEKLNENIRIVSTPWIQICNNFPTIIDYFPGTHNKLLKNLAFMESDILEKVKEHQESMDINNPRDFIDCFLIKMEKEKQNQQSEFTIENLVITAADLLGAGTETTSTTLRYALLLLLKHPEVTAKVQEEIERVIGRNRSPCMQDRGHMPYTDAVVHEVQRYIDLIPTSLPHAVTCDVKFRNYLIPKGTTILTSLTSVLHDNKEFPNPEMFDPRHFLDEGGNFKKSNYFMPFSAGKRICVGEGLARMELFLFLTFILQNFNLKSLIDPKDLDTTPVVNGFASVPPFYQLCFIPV
In the case of `Cc1cnc(CNc2ccnc(-c3c(C)noc3C)n2)cn1`, the “activity, negative = inhibition” value is 17.1% (inactive).

On to `Cc1nn(C(C)C(=O)Nc2sc3c(c2C#N)CCCC3)c(C)c1[N+](=O)[O-]` (stereo not given), for which the AC50 (usually the concentration giving half of the maximal activity seen) is 10 µM (active).

In the case of `CCOC(=O)C(C)Sc1nnc(CNC(=O)c2ccc(OC)cc2)n1C1CCCCC1` (stereo not given), the AC50 was 5.01 µM (active).

For the compound `CC[C@@H]1OC(=O)[C@H](C)[C@H](O[C@@H]2C[C@](C)(OC)[C@H](O)[C@H](C)O2)[C@H](C)[C@H](O[C@@H]2O[C@@H](C)C[C@@H](N(C)C)[C@@H]2O)[C@](C)(O)C[C@H](C)C(=NOCOCCOC)[C@H](C)[C@H](O)[C@]1(C)O`, the activity, negative = inhibition was -2.54% [at 25.6 µM] (inactive).

With `COc1ccc(Nc2ncc3c(n2)CC(c2ccc(C)cc2)CC3=O)cc1` (stereo not given), the AC50 was 8.91 µM (active).

Turning to `Cc1ccc(S(=O)(=O)N(CC(=O)N2CCN(c3ccc(F)cc3)CC2)C2CCCCC2)cc1`, the AC50 was 2.82 µM (active).

Consider `CC1CC2(CCCCC2)N2C(=O)C(=O)c3cccc1c32` (stereo not given), for which the AC50 was 2.82 µM (active).

Take `Cn1c(Oc2ccccc2)c(C=O)c2ccccc21`: the AC50 was 4.47 µM (active).

For `Nc1ccc(S(=O)(=O)NC(=O)c2ccccc2)cc1`, the “activity, negative = inhibition” value is 6.33% [at 25.6 µM] (inactive).

As to `Cc1ccc(C(=O)c2cn(-c3ccc(F)c(Cl)c3)nn2)cc1`, the “activity, negative = inhibition” value was -17.5% (inactive).

For the compound `C1CCN(CC[C@@H]2CCCCN2)CC1`, the activity, negative = inhibition is 0.696% [at 11.4 µM] (inactive).

Take `O=C(Nc1cccc(NC(=O)N2CCN(c3ccccc3)CC2)c1)N1CCN(c2ccccc2)CC1`: the AC50 is 5.01 µM (active).

On to `O=C(c1cnccn1)N1CCC2(CCCN(c3ncccn3)C2)CC1`, for which the “activity, negative = inhibition” value is -29.3% (inactive).

As to `CC[C@@]1(O)C(=O)OCc2c1cc1n(c2=O)Cc2cc3c(CN(C)C)c(O)ccc3nc2-1`, the activity, negative = inhibition was -16.8% [at 11.4 µM] (inactive).

As to `COc1ccc(OC)c(C2C(C(=O)Nc3nc4ccccc4s3)=C(C)NC3=C2C(=O)CCC3)c1` (stereo not given), the AC50 is 0.891 µM (active).

Regarding `CC(=O)N1N=C(c2cccc([N+](=O)[O-])c2)OC1c1ccc(Cl)cc1Cl` (stereo not given), the AC50 is 0.447 µM (active).

Consider `O=C(c1csnn1)N1CCC2(CC1)CCN(c1ccccc1)CC2`, for which the “activity, negative = inhibition” value is -19.6% (inactive).

Take `CN1CC(c2ccccn2)C2(SC(=S)N(Cc3ccccc3)C2=O)C12C(=O)Nc1ccccc12` (stereo not given): the AC50 is 1.12 µM (active).

Regarding `COC(=O)Cn1cnc(=O)c(C#N)c1/C=C/N(C)C`, the “activity, negative = inhibition” value was -16.4% (inactive).

Take `CC(C)CN1CCCC2(CCN(C(=O)c3csnn3)CC2)C1`: the “activity, negative = inhibition” value was -12.1% (inactive).

Regarding `O=C(Nc1ccccc1)N1CCC2(CC1)CCN(S(=O)(=O)c1ccccc1)CC2`, the AC50 is 15.8 µM (active).

As for `O=C(O)c1cc2c(cc1S(=O)(=O)O)[C@H]1[C@@H]([C@H]3[C@H]2[C@@]2(Cl)C(Cl)=C(Cl)[C@]3(Cl)C2(Cl)Cl)[C@]2(Cl)C(Cl)=C(Cl)[C@@]1(Cl)C2(Cl)Cl`, the activity, negative = inhibition is -16.5% [at 11.4 µM] (inactive).

In the case of `CCOC(=O)C1(N(CC)CC)Sc2cc(C)ccc2NC1=O` (stereo not given), the AC50 is 0.0891 µM (active).

Take `Cc1cccc(C)c1-n1c(SCC(=O)NCc2ccco2)nc2ccccc2c1=O`: the AC50 was 4.47 µM (active).

As to `c1ccc2sc(SCN(C3CCCCC3)C3CCCCC3)nc2c1`, the “activity, negative = inhibition” value is -38.6% [at 11.4 µM] (inactive).

Regarding `O=C(Nc1ccc2oc(=O)c(C(=O)O)cc2c1)Oc1ccccc1`, the activity, negative = inhibition is 18.7% [at 11.4 µM] (inactive).

For `C/C(CCN1CCCCc2nc(C)c(C)cc21)=N\O[C@@H](C)CN1CCCCc2nc(C)c(C)cc21`, the “activity, negative = inhibition” value was 42.7% [at 11.4 µM] (inactive).

As to `COC(=O)C/C=C\[C@@H](C)[C@@H](/C=N\O[C@@H](C)CN1CCCc2nc(C)c(C)cc21)OC`, the activity, negative = inhibition was -26.4% [at 11.4 µM] (inactive).

Regarding `O=C(O)COC(=O)Cc1ccccc1Nc1c(Cl)cccc1Cl`, the “activity, negative = inhibition” value is 22.1% [at 25.6 µM] (inactive).

For the compound `Cc1ccc(N=Nc2ccc(N)cc2C)c(S(N)(=O)=O)c1`, the activity, negative = inhibition was 1.27% [at 11.4 µM] (inactive).

Consider `CCn1c(SCC(=O)NC2CCCc3ccccc32)nnc1-c1cccs1` (stereo not given), for which the AC50 is 7.94 µM (active).

Turning to `CNc1nc(-c2ccccc2C)nc2ccccc12`, the AC50 is 10 µM (active).

For the compound `CN(C)c1ncc2nc(-c3ccccc3)c(=O)n(Cc3ccc(F)cc3)c2n1`, the “activity, negative = inhibition” value was -22% (inactive).

With `Cc1ccc(C2=NN(S(C)(=O)=O)C(c3cccs3)C2)cc1` (stereo not given), the AC50 is 0.447 µM (active).

For `COc1cccc([C@H]2Oc3ccc(OC)cc3/C(=N\OC[C@@H](O)[C@@H]3O[C@@H]4OC(C)(C)O[C@@H]4[C@H]3O)[C@@H]2O)c1`, the activity, negative = inhibition was -33% [at 11.4 µM] (inactive).

Consider `CC1CN(C(=O)CN2C(=O)NC3(CCCCCC3)C2=O)CC(C)O1` (stereo not given), for which the “activity, negative = inhibition” value was -25.4% (inactive).

With `OCCCNc1ncnc2[nH]ncc12`, the activity, negative = inhibition was 36.5% [at 11.4 µM] (inactive).

Take `COc1ccc(NC(=O)N2CC[C@@]3(CCCN(C(=O)c4cc(C(F)(F)F)cc(C(F)(F)F)c4)C3)C2)cc1`: the “activity, negative = inhibition” value was -14.2% (inactive).

On to `Cc1ccc(Cc2cnc(NC(=O)c3cccs3)s2)cc1`, for which the AC50 is 8.91 µM (active).

As for `CN(C)c1ccnc(-c2cccc(NS(C)(=O)=O)c2)n1`, the “activity, negative = inhibition” value is 20.5% (inactive).

As for `CN(C)c1ccc(/C=N\NC(=O)c2cnc3ccccc3c2)cc1`, the activity, negative = inhibition was 21.3% [at 11.4 µM] (inactive).

Regarding `COc1ccc(S(=O)(=O)n2ccc(-c3cnc(-c4ccccc4)s3)n2)cc1`, the AC50 is 1.58 µM (active).

For the compound `CN1CCN(c2ncc3nc(-c4cc(F)cc(F)c4)c(=O)n(C4CC4)c3n2)CC1`, the “activity, negative = inhibition” value is 0.372% (inactive).

As for `CC(C)(N=NC(C)(C)C(=N)N)C(=N)N`, the activity, negative = inhibition is 41.9% [at 11.4 µM] (inactive).

On to `CC(C)NC1(C(N)=O)CCN(Cc2ccccc2)CC1`, for which the “activity, negative = inhibition” value was -1.03% [at 11.4 µM] (inactive).

Turning to `N#Cc1cccc(-c2nccc(NCc3cccs3)n2)c1`, the AC50 is 3.98 µM (active).

Take `O=C(CNC(=O)c1ccco1)OC(C(=O)c1ccccc1)c1ccccc1` (stereo not given): the AC50 was 5.62 µM (active).

For `CCNc1ncc2nc(-c3ccc(F)cc3)c(=O)n(C)c2n1`, the “activity, negative = inhibition” value was 12.1% (inactive).

Consider `Cc1c2cccc(Sc3ccccc3)c2c2c3c(cccc13)[S+](c1ccccc1)C2` (stereo not given), for which the AC50 was 0.0631 µM (active).

As to `Cn1c(N)c(N=Nc2ccc(S(N)(=O)=O)cc2)c(=O)n(C)c1=O`, the activity, negative = inhibition is 76% [at 11.4 µM] (inactive).

Regarding `Cc1nc(SCc2cccc(Oc3ccccc3)c2)n[nH]1`, the AC50 was 5.01 µM (active).

For `COc1cccc(CSCC(=O)O)c1`, the “activity, negative = inhibition” value is -7.72% [at 11.4 µM] (inactive).

Regarding `CO[C@@H]1COC(=O)C/C=C\[C@H](C)[C@@H](NS(=O)(=O)c2ccc(C)cc2)COC(=O)C/C=C\[C@@H]1C`, the activity, negative = inhibition is -12.5% [at 11.4 µM] (inactive) and -34.1% [at 11.4 µM] (inactive).

Consider `Cc1ccc2nc(Cc3ccc(N)cc3)[nH]c2c1`, for which the AC50 is 3.55 µM (active).

As to `O=C(O)c1ccc(CNCc2ccccc2)cc1`, the activity, negative = inhibition was -4.75% [at 11.4 µM] (inactive).

Consider `N[C@@H](Cc1c[nH]c2ccc([N+](=O)[O-])cc12)C(=O)O`, for which the activity, negative = inhibition was 34.9% [at 11.4 µM] (inactive).

Regarding `Nc1ccccc1SCc1csc(-c2ccc(Cl)cc2)n1`, the AC50 is 0.501 µM (active).

As to `C[N+]1(CCC[N+]2(C)C[C@H]3[C@H](C2)[C@H]2C=C[C@@H]3CC2)CCOCC1` (stereo not given in full), the activity, negative = inhibition was -6.43% [at 11.4 µM] (inactive).

On to `O=C(Nc1ccc2nc(SCc3ccc(Cl)cc3)sc2c1)c1ccccc1C(=O)N1CCOCC1`, for which the AC50 is 3.98 µM (active).

Regarding `Cc1ccc(C)c(N2CCN(C(=O)c3ccc4nc(-c5ccco5)c(-c5ccco5)nc4c3)CC2)c1`, the AC50 is 8.91 µM (active).

With `O=S(=O)(c1ccccc1)N1CCC[C@@]2(CCN(c3ccncc3)C2)C1`, the AC50 is 0.398 µM (active).

As to `Cc1cc(C)n2nc(-c3sccc3-n3cccc3)cc2n1`, the AC50 was 7.08 µM (active).

As to `COCCCN=CC1=C(O)CC(C)(C)CC1=O`, the “activity, negative = inhibition” value was -18.8% (inactive).

As to `COCCCN1C(=O)C(=O)/C(=C(/O)c2ccc(OC)cc2C)C1c1cccnc1` (stereo not given), the AC50 entry was “inactive”.

With `O=C(ON=C1CCN(S(=O)(=O)c2ccccc2)CC1)c1ccccc1`, the AC50 entry was “inactive”.

On to `CC(C)Oc1cccc(C(=O)NC(=S)N2CCN(c3ccc(C(F)(F)F)cc3[N+](=O)[O-])CC2)c1`, for which the AC50 is 8.91 µM (active).

Regarding `N=C(N)SCCc1ccncc1`, the activity, negative = inhibition was 9% [at 11.4 µM] (inactive).

`NCCCCCCNS(=O)(=O)c1cccc2ccccc12`: the AC50 was 1 µM (active).

As for `CNC(=S)N1CCN(c2cccc(OC)c2)CC1`, the AC50 is 7.08 µM (active).

Consider `COc1ccc2c(Cc3c4ccccc4cc4ccccc34)cncc2c1O`, for which the AC50 is 2.51 µM (active).

In the case of `O=C(NC1CCCCC1)C1CC=CCC1C(=O)OCC(Cl)=C(Cl)Cl` (stereo not given), the AC50 is 10 µM (active).

With `O=C(O)c1cc(S(=O)(=O)NCC2CCCO2)ccc1Cl` (stereo not given), the “activity, negative = inhibition” value was 8.86% (inactive).

`COC(=O)[C@@]1(Cc2ccc(OC)cc2)[C@H]2c3cc(C(=O)N4CCCC4)n(CCc4c[nH]c5ccc(O)cc45)c3C[C@H]2CN1C(=O)c1ccccc1`: the AC50 is 10 µM (active).

As to `COc1ccc2[nH]cc(CCNc3ccnc(-c4ccoc4)n3)c2c1`, the AC50 was 0.501 µM (active).

`COc1ccc(C(OCCN2CCC[C@@H](C(=O)O)C2)(c2ccc(OC)cc2)c2ccc(OC)cc2)cc1`: the “activity, negative = inhibition” value was -12.7% (inactive).

Consider `C[C@@H](C(=O)Nc1ccc2ccccc2c1)[C@@H]1C[C@@]1(C)[C@@H](NS(=O)(=O)c1ccc(-c2ccccc2)cc1)c1ccccc1`, for which the “activity, negative = inhibition” value is 5.27% (inactive).

With `CO[C@H]1COC(=O)CCC[C@H](C)[C@H](OC)COC(=O)C/C=C\[C@@H]1C`, the activity, negative = inhibition is -23% [at 11.4 µM] (inactive).

Regarding `O=C(Oc1ccccc1)N1CCC2(CCCN(c3ccccn3)C2)CC1`, the AC50 is 7.94 µM (active).

In the case of `CCC(=O)Nc1c2c(nc3c1CCC3)CCCC2`, the “activity, negative = inhibition” value is -14.8% (inactive).

In the case of `Cc1c(Cl)c(S(N)(=O)=O)cc2c1=NC=NS=2(=O)O`, the “activity, negative = inhibition” value is 8.1% [at 11.4 µM] (inactive).

For the compound `COc1ccccc1CN1CCCC2(CCN(C(=O)c3csnn3)CC2)C1`, the “activity, negative = inhibition” value is 10.3% (inactive).

Regarding `Clc1ccc(-c2cc3ccccc3[nH]2)cc1`, the AC50 was 3.16 µM (active).

With `C=C(C)CN(CC#N)CC(=C)C`, the activity, negative = inhibition is 27.9% [at 11.4 µM] (inactive).

Regarding `COC(=O)CSc1nnc(CNc2ccc(Cl)cc2)n1-c1ccccc1`, the AC50 was 5.01 µM (active).

Turning to `Cc1ccc(C(=O)NNC(=O)CSc2nnc(-c3ccncc3)n2-c2ccc(C)cc2)cc1`, the AC50 is 5.62 µM (active).
